Test results taken from the supplement of paper PMC11732987, “Enantioselective OTUD7B fragment discovery through chemoproteomics screening and high-throughput optimisation” (Communications Chemistry, 2025).

Tests used:
Experiment in all cases: log2 ratio of Biotin-Ahx-Ub-VS probe labelling (fragment/DMSO); higher = less target engagement (more negative = stronger competition), active = hit call of the paper (q ≤ 0.05, log2 ratio ≤ -1)
Details in all cases: compound concentration: 200 uM; treatment time: 3 h
OTUD6B = target: T1, OTUD6B (UniProt Q8N6M0)
T1 sequence (whole entry): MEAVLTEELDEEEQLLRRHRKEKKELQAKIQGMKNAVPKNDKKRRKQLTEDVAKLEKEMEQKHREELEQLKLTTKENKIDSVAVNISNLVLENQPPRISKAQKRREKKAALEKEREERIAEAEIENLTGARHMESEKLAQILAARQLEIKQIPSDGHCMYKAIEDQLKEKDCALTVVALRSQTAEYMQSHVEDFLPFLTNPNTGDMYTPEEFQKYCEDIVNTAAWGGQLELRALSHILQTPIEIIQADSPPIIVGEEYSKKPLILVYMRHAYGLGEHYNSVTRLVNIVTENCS
How it was run: (§1)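 Global-median-normalised Spectronaut label-free quantities were compared by unpaired t-test, and values are average log2 ratios of fragment over vehicle. Only proteins with ≥2 unique peptides were used. HEK293T lysate (495 µg per sample) was treated in triplicate with fragment at 200 µM or vehicle for 3 h and then with Biotin-Ahx-Ub-VS at 0.5 µM final for 1 h. Labelled DUBs were then NeutrAvidin-enriched, digested with LysC and trypsin, and run by diaPASEF LC-MS/MS.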

OTUD7B = target: T2, OTUD7B (UniProt Q6GQQ9)
T2 sequence (whole entry): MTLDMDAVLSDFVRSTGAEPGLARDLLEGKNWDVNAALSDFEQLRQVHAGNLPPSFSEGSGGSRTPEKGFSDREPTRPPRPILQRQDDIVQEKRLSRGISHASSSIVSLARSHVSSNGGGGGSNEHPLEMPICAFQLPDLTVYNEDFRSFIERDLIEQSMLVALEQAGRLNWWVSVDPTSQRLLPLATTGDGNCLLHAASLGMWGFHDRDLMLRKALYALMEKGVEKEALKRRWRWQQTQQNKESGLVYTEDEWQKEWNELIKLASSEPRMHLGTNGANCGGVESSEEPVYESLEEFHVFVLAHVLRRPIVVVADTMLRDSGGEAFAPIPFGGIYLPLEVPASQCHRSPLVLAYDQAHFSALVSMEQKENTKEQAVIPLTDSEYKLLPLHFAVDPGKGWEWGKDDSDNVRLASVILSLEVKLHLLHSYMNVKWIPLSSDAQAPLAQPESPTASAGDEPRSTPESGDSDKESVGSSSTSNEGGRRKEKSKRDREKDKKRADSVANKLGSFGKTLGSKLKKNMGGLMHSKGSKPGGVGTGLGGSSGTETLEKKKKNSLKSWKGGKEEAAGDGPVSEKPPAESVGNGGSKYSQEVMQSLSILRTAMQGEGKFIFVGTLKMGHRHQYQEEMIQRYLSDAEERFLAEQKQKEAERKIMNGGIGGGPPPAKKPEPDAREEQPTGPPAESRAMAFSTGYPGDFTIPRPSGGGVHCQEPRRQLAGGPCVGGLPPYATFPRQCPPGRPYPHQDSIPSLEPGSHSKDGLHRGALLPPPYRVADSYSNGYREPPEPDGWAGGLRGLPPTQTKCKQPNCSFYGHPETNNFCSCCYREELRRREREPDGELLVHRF
How it was run: as §1

PRPF8 = PRPF8 (UniProt Q6P2Q9)
How it was run: as §1

PSMD7 = target: T3, PSMD7 (UniProt P51665)
T3 sequence (whole entry): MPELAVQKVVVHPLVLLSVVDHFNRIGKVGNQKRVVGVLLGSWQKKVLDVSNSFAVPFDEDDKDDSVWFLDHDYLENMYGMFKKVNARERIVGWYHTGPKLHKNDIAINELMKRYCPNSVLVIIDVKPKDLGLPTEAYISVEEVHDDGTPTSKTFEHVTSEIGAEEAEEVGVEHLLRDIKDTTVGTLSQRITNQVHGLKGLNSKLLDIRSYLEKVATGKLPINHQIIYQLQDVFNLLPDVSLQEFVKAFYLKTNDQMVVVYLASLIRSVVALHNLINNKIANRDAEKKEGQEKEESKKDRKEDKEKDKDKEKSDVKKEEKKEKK
How it was run: as §1

UCHL1 = UCHL1 (UniProt P09936)
How it was run: as §1

UCHL3 = target: T4, UCHL3 (UniProt P15374)
T4 sequence (whole entry): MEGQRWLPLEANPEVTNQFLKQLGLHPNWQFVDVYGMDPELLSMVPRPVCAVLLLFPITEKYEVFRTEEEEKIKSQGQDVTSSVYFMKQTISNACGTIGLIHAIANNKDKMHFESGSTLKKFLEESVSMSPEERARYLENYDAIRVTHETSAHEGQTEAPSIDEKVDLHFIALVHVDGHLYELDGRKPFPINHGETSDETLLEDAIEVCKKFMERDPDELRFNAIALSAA
How it was run: as §1

UCHL5 = target: T5, UCHL5 (UniProt Q9Y5K5)
T5 sequence (whole entry): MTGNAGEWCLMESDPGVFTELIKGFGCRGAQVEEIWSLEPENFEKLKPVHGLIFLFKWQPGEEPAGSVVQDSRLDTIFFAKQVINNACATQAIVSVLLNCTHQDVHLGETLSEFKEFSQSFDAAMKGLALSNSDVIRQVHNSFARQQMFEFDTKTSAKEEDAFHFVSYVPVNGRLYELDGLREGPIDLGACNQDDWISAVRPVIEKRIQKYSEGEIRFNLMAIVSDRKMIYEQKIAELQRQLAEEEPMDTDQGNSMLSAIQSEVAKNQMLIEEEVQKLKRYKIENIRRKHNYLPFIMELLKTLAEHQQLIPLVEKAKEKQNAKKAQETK
How it was run: as §1

USP10 = USP10 (UniProt Q14694)
How it was run: as §1

USP15 = target: T6, USP15 (UniProt Q9Y4E8)
T6 sequence (whole entry): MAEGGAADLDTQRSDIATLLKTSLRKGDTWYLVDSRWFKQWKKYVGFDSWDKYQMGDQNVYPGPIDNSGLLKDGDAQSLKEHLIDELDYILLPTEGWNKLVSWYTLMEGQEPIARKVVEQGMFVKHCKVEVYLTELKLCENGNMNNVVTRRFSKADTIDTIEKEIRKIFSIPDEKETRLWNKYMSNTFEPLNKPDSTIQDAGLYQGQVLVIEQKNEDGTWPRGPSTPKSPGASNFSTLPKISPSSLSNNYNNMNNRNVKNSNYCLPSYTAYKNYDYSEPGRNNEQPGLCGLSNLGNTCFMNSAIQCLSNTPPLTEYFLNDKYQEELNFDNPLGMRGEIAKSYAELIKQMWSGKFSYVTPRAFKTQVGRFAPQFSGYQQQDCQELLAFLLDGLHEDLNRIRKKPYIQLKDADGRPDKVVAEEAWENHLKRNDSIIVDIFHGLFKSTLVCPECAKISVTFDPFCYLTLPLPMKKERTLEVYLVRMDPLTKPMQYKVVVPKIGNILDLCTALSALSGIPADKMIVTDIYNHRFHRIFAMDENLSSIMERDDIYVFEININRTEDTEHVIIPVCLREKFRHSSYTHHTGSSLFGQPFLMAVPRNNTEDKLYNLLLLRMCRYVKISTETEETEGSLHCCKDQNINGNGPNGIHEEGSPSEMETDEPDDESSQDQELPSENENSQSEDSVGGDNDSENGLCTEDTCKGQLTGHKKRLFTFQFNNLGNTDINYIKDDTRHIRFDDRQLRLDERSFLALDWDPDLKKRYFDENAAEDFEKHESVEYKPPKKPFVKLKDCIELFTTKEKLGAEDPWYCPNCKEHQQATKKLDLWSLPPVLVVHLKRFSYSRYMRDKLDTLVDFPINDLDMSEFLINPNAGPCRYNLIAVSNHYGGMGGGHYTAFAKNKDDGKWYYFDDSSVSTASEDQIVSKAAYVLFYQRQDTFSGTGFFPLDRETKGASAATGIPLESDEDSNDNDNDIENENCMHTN
How it was run: as §1

Measured: log2 ratio of Biotin-Ahx-Ub-VS probe labelling

USP10, sequence (Q14694 whole entry): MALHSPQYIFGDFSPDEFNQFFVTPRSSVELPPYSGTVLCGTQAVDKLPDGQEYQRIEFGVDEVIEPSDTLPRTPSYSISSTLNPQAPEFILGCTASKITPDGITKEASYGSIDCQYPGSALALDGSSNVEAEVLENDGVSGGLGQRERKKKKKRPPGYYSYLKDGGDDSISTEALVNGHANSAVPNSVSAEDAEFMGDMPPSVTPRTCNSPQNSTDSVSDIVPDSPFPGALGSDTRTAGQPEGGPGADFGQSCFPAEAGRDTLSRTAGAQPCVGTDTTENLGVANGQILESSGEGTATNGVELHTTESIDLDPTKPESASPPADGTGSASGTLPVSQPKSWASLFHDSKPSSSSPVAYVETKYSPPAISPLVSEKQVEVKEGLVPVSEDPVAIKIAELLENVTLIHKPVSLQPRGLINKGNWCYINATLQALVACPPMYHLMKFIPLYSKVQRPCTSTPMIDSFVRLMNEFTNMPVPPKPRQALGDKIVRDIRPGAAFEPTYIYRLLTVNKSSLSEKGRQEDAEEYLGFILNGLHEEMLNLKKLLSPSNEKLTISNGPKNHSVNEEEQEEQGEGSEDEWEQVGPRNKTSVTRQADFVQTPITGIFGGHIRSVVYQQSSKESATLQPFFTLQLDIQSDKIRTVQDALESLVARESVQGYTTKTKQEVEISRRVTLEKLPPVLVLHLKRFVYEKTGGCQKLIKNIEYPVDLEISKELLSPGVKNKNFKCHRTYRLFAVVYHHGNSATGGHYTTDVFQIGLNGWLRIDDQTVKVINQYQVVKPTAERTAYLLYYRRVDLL
UCHL1, sequence (P09936 whole entry, looked up): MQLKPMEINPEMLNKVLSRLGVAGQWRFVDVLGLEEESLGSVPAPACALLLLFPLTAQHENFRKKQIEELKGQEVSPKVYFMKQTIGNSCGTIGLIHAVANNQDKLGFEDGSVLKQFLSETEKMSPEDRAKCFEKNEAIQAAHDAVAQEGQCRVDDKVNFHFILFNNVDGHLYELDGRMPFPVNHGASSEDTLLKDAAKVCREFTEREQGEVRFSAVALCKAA

O=C(CCl)Nc1cccc2ncccc12
active: OTUD7B -1 | UCHL1 -1.25
inactive: OTUD6B -0.0779 | PRPF8 -0.308 | PSMD7 -0.0733 | UCHL3 0.101 | UCHL5 -0.321 | USP10 0.0543 | USP15 -0.178
